Measurements reported in PubChem BioAssay (EPA / NIEHS).
Records with an inconclusive call do not appear. Activity calls are given as the source filed them. How the source made its calls, unless noted: active means hit-call score of the fitted dose curve at least 0.9, where 1 is the maximum; inactive means score below 0.9.

Legend:
[1] = CCTE_Harrill_HTTr_Viability_MCF7: CCTE's 6-hour Cell Viability Assessment for the High-Throughput Transcriptomics (HTTr) Platform, in MCF-7 cells cultured in DMEM + 10% fetal bovine serum, Harrill Lab (AID 2284010)
Procedure, shortened: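 Cells were dosed with chemicals in an eight-point dilution series, imaged 6 hours later for propidium iodide uptake, and the endpoint was analyzed by bidirectional fitting against DMSO as negative control.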

[2] = CCTE_Harrill_HTTr_Apoptosis_MCF7: CCTE's 6-hour Apoptosis Assessment for the High-Throughput Transcriptomics (HTTr) Platform, in MCF-7 cells cultured in DMEM + 10% fetal bovine serum, Harrill Lab (AID 2284011)
Procedure, shortened: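 High-content imaging of CellEvent Caspase 3/7 Green signal follows a six-hour exposure, with eight concentrations per chemical. MCF-7 cells grown in DMEM plus 10% fetal bovine serum; activity fitted in both directions against DMSO.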

[3] = CCTE_Harrill_HTTr_CellCount_MCF7: CCTE's Cell Proliferation Assessment for the High-Throughput Transcriptomics (HTTr) Platform, Harrill Lab (AID 2284012; active means hit-call score of the fitted dose curve at least 0.9, where 1 is the maximum;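 further: count of Hoechst-stained nuclei per well by high-content imaging in MCF-7 cells; cells exposed to compound for six hours; intended direction is loss of nuclei count meaning fewer cells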)
Procedure, shortened: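 Chemicals in eight-point dilution series are added to MCF-7 cells for six hours, nuclei are stained with Hoechst and imaged, and per-well nuclei counts are fitted in both directions relative to DMSO controls.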

| SMILES | outcome [1] | outcome [2] | outcome [3] | AC50 [2] |
| --- | --- | --- | --- | --- |
| Cc1ccc(N)cc1 | inactive | inactive | inactive |  |
| CO[C@@H]1[C@H](OC(=O)NC(=O)CCl)CC[C@]2(CO2)[C@H]1[C@@]1(C)O[C@@H]1CC=C(C)C | inactive | inactive |  |  |
| Oc1ccc2ccc3cccc4ccc1c2c34 | inactive |  |  | 48.2 µM (active) |
| CCCCCCCCOC(=O)c1ccc(C(=O)OCCCCCCCC)c(C(=O)OCCCCCCCC)c1 | inactive |  | inactive |  |
| CN(C)C(=O)Nc1ccc(Cl)cc1 | inactive |  | inactive |  |
| CCCCCCCCCCCCCN1CC(C)OC(C)C1 (centres undefined) | inactive |  | inactive |  |
| CC(C)(C)OOC(C)(C)CCC(C)(C)OOC(C)(C)C | inactive |  | inactive |  |
| CCOc1cccc(C2(N3CCN(c4ccccc4)CC3)CCC(C)CC2)c1 (centres undefined) | inactive | inactive | inactive |  |
| CN(C)c1ccc(C(=O)c2ccc(N(C)C)cc2)cc1 | inactive |  | inactive |  |
| Nc1ccc([N+](=O)[O-])cc1 | inactive | inactive | inactive |  |
| CS(=O)(=O)NC(=O)c1cc(Oc2ccc(C(F)(F)F)cc2Cl)ccc1[N+](=O)[O-] | inactive | inactive | inactive |  |
| CCNS(=O)(=O)C(F)(F)C(F)(F)C(F)(F)C(F)(F)C(F)(F)C(F)(F)C(F)(F)C(F)(F)F | inactive |  |  |  |
| O=C1CCCO1 | inactive |  | inactive |  |
| Clc1ccccc1Cl | inactive | inactive |  |  |
| c1ccc2c(c1)-c1cccc3cccc-2c13 | inactive | inactive |  |  |
| Nc1ccc(Cc2ccc(N)cc2)cc1 | inactive |  |  |  |
| Nc1cc(Cl)cc(C(=O)O)c1Cl | inactive | inactive | inactive |  |
| CC(O)CCO (centres undefined) | inactive |  | inactive |  |
| N#CC(Br)(Br)C(N)=O | inactive | inactive | inactive |  |
| OCCOCCO | inactive |  | inactive |  |

| SMILES | outcome [1] | outcome [2] | outcome [3] | AC50 [2] |
| --- | --- | --- | --- | --- |
| Nc1ccc(Cl)cc1N | inactive |  | inactive |  |
| Clc1ccc(Cl)c(Cl)c1 | inactive | inactive |  |  |
| Cc1cccc(N)c1N | inactive | inactive |  |  |
| [O-][Cl+]O | inactive |  |  |  |
| Brc1ccc(Oc2ccccc2)cc1 | inactive |  | inactive |  |
| CNC(=O)Oc1cccc2c1OC(C)(C)C2 | inactive |  |  |  |
| CCC12COCN1COC2 | inactive | inactive | inactive |  |
| c1ccc(C2CO2)cc1 (centres undefined) | inactive |  | inactive |  |
| CN(C)[C@@H]1C(=O)C(C(N)=O)=C(O)[C@@]2(O)C(=O)C3=C(O)c4c(O)cccc4[C@@](C)(O)[C@H]3C[C@@H]12 | inactive | inactive | inactive |  |
| COP(=S)(OC)SCN1C(=O)c2ccccc2C1=O | inactive |  | inactive |  |
| OCCCl | inactive | inactive |  |  |
| c1ccc2c(c1)oc1ccccc12 | inactive | inactive |  |  |
| Cc1ccc(N=C=O)cc1N=C=O | inactive |  |  |  |
| O=C(Nc1ccccc1)c1ccccc1I | inactive | inactive |  |  |
| C1=Cc2cccc3cccc1c23 | inactive | inactive | inactive |  |
| COC(=O)c1ccccc1N | inactive | inactive | inactive |  |
| O=C(O)C1C2CCC(O2)C1C(=O)O (centres undefined) | inactive |  | inactive |  |
| Nc1ccc(Oc2ccc(N)cc2)cc1 | inactive |  | inactive |  |
| CN(C)c1ccccc1 | inactive | inactive | inactive |  |
